Experimental data as given in PubChem BioAssay (NCI).
Compounds without any hit were thinned out: in the full panel of roughly 83,000, 20% have a hit.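 Step 1: grow cells in 96-well plates. Step 2: add test compound at a single concentration. Step 3: incubate 48 h. Step 4: record percent growth.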 Calls of active or inactive are those of the source. Rule for the calls: active = growth percent below 10; inactive = the rest.

What was measured:
Test in all cases: NCI-60 one-dose screen, 48 h (100 = growth as untreated, 0 = no growth, -100 = all killed)
Conditions in all cases: 10 µM unless noted
[1] = test system: HCT-15 colon
[2] = test system: HT29 colon
[3] = test system: SNB-75 CNS
[4] = test system: U251 CNS
[5] = test system: PC-3 prostate
[6] = test system: SK-MEL-5 melanoma
[7] = test system: UACC-62 melanoma
[8] = test system: LOX IMVI melanoma
[9] = test system: SK-MEL-28 melanoma
[10] = test system: SK-MEL-2 melanoma
[11] = test system: EKVX NSCLC
[12] = test system: SN12C renal
[13] = test system: UO-31 renal
[14] = test system: ACHN renal
[15] = test system: CAKI-1 renal
[16] = test system: A498 renal
[17] = test system: CCRF-CEM leukemia
[18] = test system: MOLT-4 leukemia
[19] = test system: SNB-19 CNS
[20] = test system: TK-10 renal

Measured: growth

c1ccc(-c2n(Cc3ccc4ccccc4c3)c3ccccc3[n+]2Cc2ccc3ccccc3c2)cc1
active: [1] -31.9% | [2] -68.1% | [3] -43.9% | [4] -73.3% | [5] -30.5% | [6] -98.1% | [7] -82.9% | [8] -97.3% | [9] -43.7% | [10] -36.1% | [11] 3.45% | [12] -79.4% | [13] -79.7% | [14] -4.48% | [15] -44.7% | [16] -40.6% | [17] 2.6% | [18] -21.8%

CCCCC(CCCC)(S(=O)(=O)CC)S(=O)(=O)CC
inactive: [1] 97.7% | [2] 105% | [3] 98.4% | [19] 105% | [5] 91.6% | [7] 106% | [8] 102% | [9] 115% | [10] 108% | [12] 102% | [13] 84.6% | [20] 99.2% | [14] 105% | [15] 93.6% | [16] 88.7% | [17] 91.5% | [18] 93.6%

O=C(c1ccc2ncc(-c3nc(NC4CC4)ncc3F)n2c1)N1CCOCC1
active: [3] -21.6% | [6] -51.8% | [8] -0.283% | [13] -33.4% | [14] 0.254% | [15] 3.25%
inactive: [1] 23.8% | [2] 26.4% | [4] 28.6% | [5] 52.6% | [7] 16.9% | [9] 45.4% | [10] 27.7% | [11] 49.2% | [12] 30.1% | [20] 41.9% | [17] 19.5% | [18] 16%

O=C(Nc1ccc(Cl)c(Cl)c1)OCn1ncc2ccc([N+](=O)[O-])cc21
inactive: [1] 84.9% | [2] 103% | [3] 67.8% | [19] 92.9% | [5] 70.9% | [7] 73.6% | [8] 78.8% | [9] 108% | [10] 85% | [12] 95.1% | [13] 45.9% | [20] 92.9% | [14] 83.5% | [15] 73% | [16] 60.1% | [17] 81.8% | [18] 70.6%

CCN(C(=O)c1ccc2c3c(cccc13)C=C2)c1ccccc1
inactive: [1] 88.7% | [2] 88.8% | [3] 88.9% | [19] 93.7% | [5] 83.7% | [6] 93.9% | [7] 80.3% | [9] 108% | [10] 84.9% | [12] 94.7% | [13] 82.9% | [20] 110% | [14] 100% | [15] 88.7% | [16] 90.2% | [17] 104% | [18] 88.6%

O=C1/C(=C/c2ccc([N+](=O)[O-])cc2)Oc2ccc(O)cc21
active: [15] 5.52%
inactive: [1] 84.3% | [2] 46.8% | [3] 95.7% | [4] 63.6% | [5] 87.9% | [6] 86.8% | [7] 41.4% | [8] 60% | [9] 107% | [10] 104% | [11] 91.9% | [12] 85.8% | [20] 17.8% | [14] 82.3% | [17] 72.5% | [18] 18.7%

O=C1CC2c3cc(-c4cc5ccccc5o4)ccc3CCN2C(=O)N1c1ccccc1 (stereo not drawn)
inactive: [1] 54.6% | [2] 85.7% | [3] 73.8% | [19] 89.6% | [5] 51.9% | [6] 82.7% | [7] 81.1% | [8] 94.4% | [9] 99.8% | [10] 83% | [12] 89.3% | [13] 58.8% | [20] 78.5% | [14] 99.6% | [15] 80.8% | [16] 82% | [18] 64.1%

COc1nc2c(cc1S(=O)(=O)c1ccccc1)CCc1c-2cnn1-c1ccccc1
inactive: [1] 59.8% | [2] 54.7% | [3] 65.8% | [19] 89.3% | [5] 50.3% | [7] 69.4% | [9] 82.9% | [10] 83.4% | [12] 77.9% | [20] 67.9% | [14] 71.1% | [15] 58.2% | [16] 54.6% | [18] 54.5%
active: [13] -65.3%

COc1ccc(-c2c3c(N)c4c(nc3nc3c2c(C)nn3-c2ccccc2)CCCCC4)cc1
inactive: [1] 73.9% | [2] 41.4% | [3] 79.8% | [19] 93.7% | [5] 70.4% | [7] 98% | [8] 90.6% | [9] 98% | [10] 83.3% | [12] 93% | [20] 74.8% | [14] 77.9% | [15] 84.2% | [16] 87.9% | [17] 48% | [18] 49.5%

O=C1c2cc(S(=O)(=O)O)ccc2C(=O)c2c1cccc2[N+](=O)[O-]
inactive: [1] 110% | [2] 104% | [3] 110% | [4] 99.2% | [5] 96.3% | [6] 114% | [7] 110% | [8] 103% | [9] 121% | [10] 108% | [11] 120% | [12] 103% | [13] 85.3% | [20] 116% | [14] 111% | [15] 102% | [16] 103% | [17] 97.8% | [18] 100%

Nc1nc(N)c(N=Nc2c(Br)cc(S(N)(=O)=O)cc2Br)c(N)n1
inactive: [1] 114% | [2] 115% | [3] 90.6% | [19] 97.5% | [5] 95.1% | [6] 98.2% | [7] 91.8% | [8] 110% | [9] 99.5% | [10] 94.9% | [13] 98% | [20] 122% | [14] 114% | [15] 99% | [16] 96.4% | [17] 88.3% | [18] 95.2%

Cc1cc(Cl)c2c(Cl)ccc(Cl)c2n1
inactive: [1] 95.4% | [2] 102% | [3] 95.5% | [19] 107% | [5] 96.3% | [7] 105% | [8] 103% | [9] 113% | [10] 81.4% | [12] 113% | [13] 89.8% | [20] 112% | [14] 105% | [15] 95% | [16] 104% | [17] 98.7% | [18] 95.6%

COc1ccc(-c2[nH]ncc2Nc2cc(OC)c(OC)c(OC)c2)cc1
inactive: [1] 32.2% | [2] 26.2% | [3] 44.6% | [4] 31.1% | [5] 33.6% | [7] 27.4% | [8] 46.1% | [9] 67.2% | [10] 66.4% | [11] 49.4% | [12] 45.4% | [13] 46.8% | [20] 62% | [14] 55.7% | [15] 36.1% | [16] 48.7% | [17] 39.9% | [18] 72.6%
active: [6] -11.3%

O=[N+]([O-])c1cc2c(cc1Br)C1C(C3C2C(Cl)(Cl)C(Cl)=C(Cl)C3(Cl)Cl)C(Cl)(Cl)C(Cl)=C(Cl)C1(Cl)Cl (stereo not drawn)
inactive: [1] 103% | [2] 102% | [3] 85.8% | [19] 106% | [5] 85.1% | [6] 102% | [7] 87.1% | [8] 91.9% | [9] 102% | [10] 81.2% | [13] 74.4% | [20] 103% | [14] 102% | [15] 91.4% | [16] 111% | [18] 95.1%

CC[Si](CC)(CC)OC1[C@@H](O[Si](CC)(CC)CC)[C@@H](CNC(=O)NC)O[C@H]1n1cnc2c(NC(=O)Nc3ccccc3)ncnc21 (stereo partly drawn)
inactive: [1] 86.2% | [2] 50.2% | [3] 78.1% | [4] 82.8% | [5] 11.2% | [6] 95.1% | [7] 73% | [8] 93.7% | [9] 104% | [12] 93.6% | [13] 40.1% | [14] 88.4% | [15] 69% | [16] 38.6% | [17] 38.5%
active: [18] -10.9%

Cc1cc(NS(=O)(=O)c2ccc(NC(=O)COc3ccc(-c4cc5ccccc5[nH]4)cc3)cc2)no1
inactive: [1] 24.7% | [2] 12.3% | [4] 20.8% | [5] 13.3% | [6] 12.4% | [7] 31.4% | [9] 18.9% | [10] 27.3% | [11] 54.4% | [12] 39.2% | [13] 26.4% | [20] 52.6% | [14] 21.7% | [15] 57.5% | [16] 42.9%
active: [3] -12.2% | [8] 4.54% | [18] -2.31%

COC(=O)c1c2c(c(C)[n+]([O-])c1C)C(=O)C=C(NCc1ccc(F)cc1)C2=O
active: [1] -60.5% | [2] 2.67% | [3] -92% | [4] -23.1% | [5] 2.62% | [6] -96.8% | [7] -81.7% | [8] -47.1% | [9] 6.43% | [10] -31.3% | [11] -57% | [13] -21% | [14] -45.2% | [15] -0.887% | [17] 4.77% | [18] -35.2%
inactive: [20] 13.6%

O=c1[nH]c(-c2ccccn2)nc2sc3c(c12)CCCCCC3
inactive: [1] 27.9% | [2] 49% | [3] 64.8% | [4] 22.5% | [5] 41.1% | [7] 45.6% | [9] 40.1% | [14] 37.5% | [15] 28.1% | [16] 36.7% | [17] 32.6% | [18] 18.8%
